Reference: publication PMC7826789 (International Journal of Molecular Sciences, 2021)

Experiments:
Conditions in all cases: Compound Concentration (nM):1000
EPHB2 = test system: EPHB2
EPHB3 = test system: EPHB3
EPHB4 = test system: EPHB4
EPHB6 = test system: EPHB6
ERBB2 = test system: ERBB2
ERBB3 = test system: ERBB3
ERBB4 = test system: ERBB4
ERK1 = test system: T1, ERK1
T1 construct: gene MAPK3

ERK2 = test system: T2, ERK2
T2 construct: gene MAPK1

ERK3 = test system: T3, ERK3
T3 construct: gene MAPK6
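Further: KINOMEscan scanMAX binding as percent activity remaining versus control; lower means stronger binding.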

SMILES | Percent Control (EPHB2) | Percent Control (EPHB3) | Percent Control (EPHB4) | Percent Control (EPHB6) | Percent Control (ERBB2) | Percent Control (ERBB3) | Percent Control (ERBB4) | Percent Control (ERK1) | Percent Control (ERK2) | Percent Control (ERK3)
COc1cc2ncn(-c3cc(O[C@H](C)c4ccccc4Cl)c(C(N)=O)s3)c2cc1OC [GSK237701A] | 90% | 92% | 85% | 16% | 100% | 89% | 63% | 100% | 100% | 82%
Cl.O=C(Nc1ccc(Oc2ccc3[nH]c(NC(=O)c4ccccc4)nc3c2)cc1)Nc1cc(C(F)(F)F)ccc1F [GW709042A] | 76% | 90% | 84% | 28% | 92% | 70% | 100% | 100% | 100% | 84%
COc1ccc2cc(-c3c(-c4ccncc4)nc(-c4ccc(S(C)(=O)=O)cc4C)n3C)ccc2c1 [SB-633825] | 91% | 80% | 73% | 74% | 12% | 84% | 22% | 91% | 95% | 42%
CCS(=O)(=O)c1ccc(OC)c(Nc2ncc(-c3cccc(OC)c3)o2)c1 [GW580509X] | 100% | 100% | 100% | 3.3% | 77% | 54% | 100% | 100% | 100% | 100%
COc1ccc2[nH]c3c4[nH]c5ccc(OC)cc5c4c4c(c3c2c1)C(=O)NC4=O [GW296115X] | 84% | 85% | 84% | 7.3% | 100% | 85% | 59% | 85% | 76% | 84%
O=C1Nc2ccc(C(=O)c3ccco3)cc2C1=Cc1cc(Cl)c(O)c(Cl)c1 [GW406108X] | 100% | 89% | 98% | 63% | 83% | 87% | 100% | 100% | 94% | 94%
Nc1ncnc2occ(-c3ccc(NC(=O)Nc4cc(C(F)(F)F)ccc4F)cc3)c12 [GW770249X] | 11% | 31% | 36% | 0.5% | 67% | 91% | 100% | 100% | 100% | 100%
COc1cccc(-n2ncc3c(N/N=C/c4ccncc4)ncnc32)c1 [GW784752X] | 100% | 100% | 100% | 100% | 68% | 4.9% | 83% | 100% | 100% | 41%
CCc1ccc(Oc2nccc(-c3c(-c4ccc(F)cc4)ncn3C3CCNCC3)n2)cc1 [SB-242719] | 95% | 94% | 98% | 76% | 20% | 78% | 99% | 92% | 100% | 100%
COc1cc(C)c(N(C)C(=O)CN(C)C)cc1Nc1nc(Nc2cccc(F)c2C(N)=O)c2cc[nH]c2n1 [GSK2219385] | 100% | 93% | 100% | 74% | 94% | 57% | 86% | 65% | 100% | 90%
